D1 agonist = human D1 receptor agonism; activation, % at 2 µM; P21728; HEK293 T-REx D1 cells, calcium flux, agonist mode; 1% of 360,000 active; in the data active = activation above about 30%; note: 0% is about no effect
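Inducible HEK293 T-REx D1 cells, force-coupled to calcium signalling, were plated at 4000 cells/well with tetracycline and held overnight at 30 C. After no-wash calcium dye loading, compound-evoked calcium rise over 180 s flagged agonists.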
D3 ag = agonists of human D3 dopamine receptor; P35462; D3R DiscoveRx beta-arrestin cells, luminescence, 90 min; max activation, %; 0.58% of 410,000 active; in the data active = max activation above about 30%; note: 0% is about no effect
Target sequence (P35462 whole entry, looked up): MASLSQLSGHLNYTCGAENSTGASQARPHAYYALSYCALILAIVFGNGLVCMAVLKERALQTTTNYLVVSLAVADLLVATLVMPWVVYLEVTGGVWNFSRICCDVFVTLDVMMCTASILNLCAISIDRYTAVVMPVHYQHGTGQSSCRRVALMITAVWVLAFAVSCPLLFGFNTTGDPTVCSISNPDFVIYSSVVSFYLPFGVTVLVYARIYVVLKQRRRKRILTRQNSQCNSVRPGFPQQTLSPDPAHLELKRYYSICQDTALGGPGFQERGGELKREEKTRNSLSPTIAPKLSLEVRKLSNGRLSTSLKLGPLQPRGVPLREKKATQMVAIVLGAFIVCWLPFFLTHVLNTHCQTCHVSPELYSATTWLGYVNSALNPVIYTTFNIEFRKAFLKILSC
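Agonist mode: compounds and dopamine controls were applied to plated cells for 90 min at 37 degrees C after an overnight attachment at 1500 cells/well. Luminescent read-out followed 30 - 60 minutes at room temperature with DiscoveRx detection reagent.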
D1 PAM = enhances dopamine response at the human D1 receptor; AID 504651; HEK293 TREx D1 cells, calcium flux, dopamine EC20 potentiation; potentiation, % at 10 µM; P21728; 0.036% of 360,000 active; in the data active = potentiation above about 30%; note: 0% is about no effect
D1 antag = antagonists of human D1 dopamine receptor | P21728 | HEK293 TREx D1 cells, calcium flux, dopamine EC80; hits give low values | activity change, negative = inhibition, % at 10 µM | 3.2% of 360,000 active; in the data active = activity change below about -30%; note: % is set by controls: 0 for no effect and ±100 for the full control effect
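Calcium flux readout: force-coupled, inducible Hek293 Trex D1 line, cells induced overnight at 30 C with tetracycline, dye-loaded 30–90 min at RT. Antagonism scored against EC80 dopamine challenge given 180 s after compound.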
DRD3 antagonist = antagonists of human D3 dopamine receptor; D3R cells, DiscoveRx beta-arrestin luminescence, antagonist mode; hits give low values; max response, negative = inhibition, %; 2.5% of 360,000 active; AID 652054; in the data active = max response below about -50%; inconclusive = no clear call, values can overlap the other calls; note: % is set by controls: 0 for no effect and ±100 for the full control effect
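Cells expressing the human receptor were seeded at 1500 cells/well, incubated overnight at 37 degrees C in 5% CO2, then exposed to library compounds with dopamine controls for 90 minutes at 37 degrees C before luminescent detection.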
Numbers without * were called inactive; ? = inconclusive; · = no result given; ! = repeats disagree. Rows were chosen to be rich in hits. Some 6% of all compounds tested hit in one or more screens of this group.

SMILES	D1 agonist	D3 ag	D1 PAM	D1 antag	DRD3 antagonist
COc1ccc(NC(=O)CN2C(=O)CSc3ccc(S(=O)(=O)N(C)C)cc32)cc1OC	3	-9	-6	-6	·
CCN(CC)CCN(Cc1cc2ccc(C)cc2[nH]c1=O)C(=S)Nc1ccccc1C(=O)OC	3	-19	-3	-23	-84*
CCCOc1ccc(C2C(=O)N(C3CCC(C)CC3)CC(=O)N2Cc2cccc(OC)c2)cc1OC (centres undefined)	0	-2	-1	-3	·
COC(=O)C1=NN(C(=O)c2ccccc2)C(C)(O)C1 (centres undefined)	3	-6	1	2	-16
CC(C)c1ccc(CN(Cc2ccco2)c2cnc(S(C)(=O)=O)nc2C(=O)Nc2ccc(F)cc2)cc1	6	8	0	-20	·
Cc1cc(OCc2cc(C(=O)NCC3(C)COC3)no2)cc(C)c1Cl	22	0	-2	-41*	2
CC(C)c1nnc(N2C(=O)C(O)=C(C(=O)c3cccs3)C2c2ccccc2)s1 (centres undefined)	270*	7	2	·	-6
COC(=O)c1scc(-c2ccc(C)cc2)c1S(=O)(=O)N1CCN(c2cccc(OC)c2)CC1	6	-14	-1	-7	·
CCCN(CCC)C(=O)Cn1c(SCc2cccc(F)c2)nc2cccnc21	-2	4	1	7	·
C/C(=C\c1ccc(N)cc1)c1nc2ccccc2[nH]1	-1	0	-6	2	-19
CCOc1ccccc1NC(=O)CCc1c(C)nc2c(c(C)nn2-c2ccccc2)c1C	1	-5	3	3	·
Cc1cc2c(s1)c1cnn(Cc3ccc(OC(F)F)cc3)c(=O)c1n2C	0	·	0	-3	·
Cc1cc(N2CCCC2)nc(N2C3CCC2CC(O)(c2ccc(F)cc2)C3)n1 (centres undefined)	0	·	-6	-26	·
CC(=O)N1CCN(C(=O)CCc2c[nH]c3ccccc23)CC1	0	2	-12	-34*	7
Cc1ccc(N2CC(C(=O)Nc3ccc(Cl)cc3Cl)CC2=O)cc1 (centres undefined)	-4	4	-1	-8	·
O=C(Cn1c(C(=O)N2CCN(C3CCCC3)CC2)cc2sccc21)c1ccccc1	1	-37	0	2	-78*
COc1ccc(NC(=O)c2c(NCc3ccc(C)o3)sc3c2CCC(C)C3)cc1 (centres undefined)	2	-6	-6	9	·
O=[N+]([O-])c1c(Nc2ccccc2O)cc(Cl)c2nonc12	2	-33	-4	-26	-140*
Cc1cc(C)cc(OCC(O)CN2CCC(CN3C(=O)c4cccc5cccc(c45)C3=O)CC2)c1 (centres undefined)	-1	-15	1	-29	-68*
CNCCCC1c2ccccc2C=Cc2ccccc21	43*	-87	-5	-22	-99*
CCCCCn1c(=N)c(S(=O)(=O)c2ccccc2)cc2c(=O)n3cccc(C)c3nc21	4	1	1	0	·
FC(F)C(F)(F)c1cc(-c2ccc(Cl)cc2)n[nH]1	86*	7	1	-46*	2
CN(CC(=O)Nc1ccc(Cl)cc1)C(=O)c1cccc(S(=O)(=O)NCc2ccccc2)c1	2	-31	6	-9	-64*
Cc1cc(C)c(NC(=O)CSc2nc3nc(C)cc(C)n3n2)c(C)c1	-1	7	-2	9	·
CN(C)C(=O)c1ccc(NC(=O)c2cccc(S(=O)(=O)N3CCN(Cc4ccccc4)CC3)c2)cc1	·	-15	·	·	1
SMILES	D1 agonist	D3 ag	D1 PAM	D1 antag	DRD3 antagonist
O=C(COC(=O)C1CCCCC1)Nc1ccc(N2CCCCC2)cc1	-1	-12	-1	-30*	?
CCC(C)n1c(NC(=O)c2ccccc2)c(C#N)c2nc3ccccc3nc21 (centres undefined)	4	-2	3	-5	-11
COc1ccccc1NC(=O)CN1CCC(c2nc3ccc(C)cc3[nH]2)CC1	2	-8	-3	6	8
CCc1nn(CC(=O)N2CCN(c3cccc(C)c3C)CC2)c(=O)c2cc3sccc3n12	0	-8	-3	2	·
Cc1oc2cc(O)ccc2c(=O)c1Oc1ccc2ccccc2c1	5	0	-1	-37*	-24
O=C(O)CSCC(=O)N(Cc1ccccc1)c1nc(-c2ccccc2)c(-c2ccccc2)s1	9	-2	-15	-39*	-12
NNC(=O)CN1C(c2ccc(Br)cc2)=Nc2ccc(Br)cc2C1c1ccccc1 (centres undefined)	2	-49	-1	15	-55*
Cc1nc2ccccc2n1CCc1nc2c3ccccc3nc(SCc3ccccc3F)n2n1	5	3	1	5	·
O=C(COc1ccc(F)cc1)N1CCC(Cc2ccccc2)CC1	7	2	0	-20	-2
Cc1cccc(C(=O)NC(=S)NNC(=O)COc2c(C)cccc2C)c1	137*	-1	-4	-25	7
COc1ccc(C(=O)Nc2cc3c(cc2N2CCCCC2)n(C)c(=O)n3C)cc1OC	-1	32*	-3	-6	24
COc1ccc(NC(=S)NCc2ccccc2Cl)c(OC)c1	-2	-2	-9	-33*	0
Cn1c(=O)cc2c3c(c(N4CCCCC4)ccc31)C(=O)c1ccccc1-2	2	7	3	3	8
CCCOc1ccc(NC(=O)CC2C(=O)N(c3cccc(OC)c3)C(=O)N2CCc2ccncc2)cc1 (centres undefined)	1	-7	0	-10	·
COc1ccccc1NC(=O)CSc1nnc2c3ccccc3n(C)c2n1	0	10	-6	2	·
O=[N+]([O-])c1cccc(-c2ccc(/C=N/Nc3nc(N4CCCCC4)nc(N4CCCCC4)n3)o2)c1	5	52*	1	3	108
COC(=O)c1cnn(-c2nc(OC)cc(OC)n2)c1C	1	-7	-7	5	-25
CC(=O)Nc1cc2c(cc1[N+](=O)[O-])-c1ccccc1C2O (centres undefined)	·	-12	·	·	-15
Cc1cccc(-n2c(Cc3ccccc3)n[nH]c2=S)c1	1	-3	-5	-40*	4
COc1ccc(NC(=O)Cn2c(=O)n(-c3ccc(CC(=O)NCC4CCCO4)cc3)c(=O)c3ccccc32)c(OC)c1 (centres undefined)	0	8	1	6	·
Cc1ccccc1NC(=O)c1ccc(N(Cc2ccccc2)S(C)(=O)=O)cc1	9	-12	0	-12	·
C=CCn1c2ccccc2c2nnc(SCCCn3c(=O)[nH]c4ccccc43)nc21	1	32*	3	8	80
Cc1ccc(C(=O)N2CCCC(CCC(=O)N3CCN(c4ccccn4)CC3)C2)cn1 (centres undefined)	1	12	0	-7	3
CCC[C@@H](CN1CCC[C@H]1CN1C(N)=NC[C@H]1CC(C)C)N1C[C@@H](Cc2ccccc2)N(CCCC2CCCC2)C1=N	·	-53	·	·	-1
COc1ccc(C2C(C(=O)c3cccs3)=C(O)C(=O)N2c2nnc(C)s2)cc1OC (centres undefined)	77*	2	-5	3	-10
CC(C)CNC(=S)N1CCC(Cc2ccccc2)CC1	1	3	-3	-36*	7
CCN(CC)C(=O)Cn1c(=O)n(Cc2ccc(C(=O)NCCc3ccc(OC)c(OC)c3)cc2)c(=O)c2ccccc21	-1	1	2	-4	·
Cn1ccnc1SCC(=O)Nc1cccc2ccccc12	2	0	-7	-34*	-18
Cc1ccc(OCC(=O)NC(=S)Nc2ccccn2)c(Br)c1	4	-4	2	-2	1

Source: PubChem
